Source: PubChem (National Center for Advancing Translational Sciences (NCATS))
Tb PYK inh – inhibitors of Trypanosoma brucei pyruvate kinase; Q57TT1; TbPYK enzyme, Kinase-Glo Plus ATP luminescence, 45 min; Potency, µM (highest dose often 76.8 µM), actives largely listed as inhibitors; actives 0.12% (n = 410,000); AID 624173; active = well fitted curve in the direction sought with a large enough effect; inconclusive = small, poorly fitted or top-dose-only effect, or another doubt; inactive = no such curve, though single readings can be large; an effect the other way counts as inactive or inconclusive; also: nearly all actives have a fitted effect of over 50% in size
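In this concentration-response screen, enzyme-free wells defined baseline while DMSO plates tracked drift. Each reaction combined TbPYK, substrate, compound and 130 uM ADP for 45 min at room temperature. Kinase-Glo Plus luminescence gave the signal.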
Cycloheximide cs – counter-screen hit for Shiga toxin inhibitors, cycloheximide; cell reporter, cycloheximide protein synthesis inhibition counterscreen; actives 12% (n = 300,000); max response, %; in the data active = max response mostly above about 13%, no sharp cut-off; inactive = mostly below about 14%; also: read at 38.3 µM for the half of the compounds with a filed dose
Shiga inhibitor – Shiga toxin inhibition; actives 9.2% (n = 290,000); AID 2315; Vero cells, Shiga toxin protein synthesis inhibition reporter; inhibition, % at 38.7 µM; in the data active = inhibition mostly above about 28%, no sharp cut-off; inactive = mostly below about 43%
LmPK inhibitor – LmPK (Leishmania mexicana) enzyme inhibition; purified LmPK, Kinase-Glo ATP luminescence, 1 h; Potency, µM (doses to about 57.5 µM), actives largely listed as inhibitors; actives 0.37% (n = 290,000); AID 1721; active = well fitted curve in the direction sought with a large enough effect; inconclusive = small, poorly fitted or top-dose-only effect, or another doubt; inactive = no such curve, though single readings can be large; an effect the other way counts as inactive or inconclusive
Target sequence (Q27686 whole entry, looked up): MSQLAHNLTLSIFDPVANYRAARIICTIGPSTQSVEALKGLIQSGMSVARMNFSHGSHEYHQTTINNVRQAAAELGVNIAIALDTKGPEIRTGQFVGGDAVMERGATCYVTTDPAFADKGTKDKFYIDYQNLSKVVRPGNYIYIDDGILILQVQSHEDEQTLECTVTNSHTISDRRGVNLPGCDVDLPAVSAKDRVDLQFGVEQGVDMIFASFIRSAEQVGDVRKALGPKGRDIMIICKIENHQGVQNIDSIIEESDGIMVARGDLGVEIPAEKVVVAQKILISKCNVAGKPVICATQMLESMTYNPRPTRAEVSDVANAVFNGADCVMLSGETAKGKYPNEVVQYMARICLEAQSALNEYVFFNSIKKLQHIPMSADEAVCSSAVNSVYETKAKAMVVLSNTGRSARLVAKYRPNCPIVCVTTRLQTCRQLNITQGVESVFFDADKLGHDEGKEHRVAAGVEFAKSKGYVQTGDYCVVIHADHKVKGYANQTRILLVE
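ATP generated from ADP (0.1 mM) and PEP (0.5 mM) by 0.1 nM LmPK over 1 h at room temperature (pH 7.2 imidazole buffer) was detected by coupled luciferase luminescence. Values were normalized to uninhibited and no-enzyme wells.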
SARS PLpro yeast – blocks SARS-CoV papain-like protease in a yeast assay; actives 0.19% (n = 330,000); Potency, µM (highest dose often 32.9 µM), usual class: activators; S. cerevisiae expressing SARS-CoV PLpro, growth rescue; also: nearly all actives have a fitted effect of over 55% in size
NS1 inh – blocks influenza NS1 protein function; AID 2326; Potency, µM (top dose mostly 46.1 µM); actives 0.4% (n = 270,000); also: actives are rising curves; nearly all actives have a fitted effect of over 50% in size
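Growth recovery, yeast-based: influenza A NS1 expressed in S. cerevisiae causes slow growth, and suppressors are detected by OD600. The parent strain without NS1 is used as positive control.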
Hits are given with their value; . = inactive; ? = inconclusive; / = no result shown; [ ] = dose if it differs, or a comment. The entries come from a sample that favours hits as a whole. Unless noted, calls follow the shape of the full dose curve.

SMILES	Tb PYK inh	Cycloheximide cs	Shiga inhibitor	LmPK inhibitor	SARS PLpro yeast	NS1 inh
COCC(C)n1c(C)cc(C(=O)CSc2nnnn2-c2ccc(O)cc2)c1C (centres undefined)	.	28.5	49.9	.	.	/
COC(=O)c1ccc(COc2ccc(/C=C(\C#N)c3nc4ccccc4[nH]3)cc2OC)o1	.	33	81	.	.	.
O=C(CCC1CCCN(C(=O)c2ccc3c(c2)OCO3)C1)NCc1ccc(F)c(F)c1 (centres undefined)	.	15	41	.	.	.
Cc1oc2ncn(C)c(=O)c2c1C(=O)N1CCN(c2ccccc2)CC1	.	/	/	/	/	/
O=C1CSC(=Nc2ccccc2Cl)N1	.	16	.	.	.	.
COc1ccc(CNC(=O)C2CCCN(S(=O)(=O)N(C)c3ccc(F)cc3)C2)cc1OC (centres undefined)	.	/	/	/	/	/
CCc1c(CN2CCN(c3ccc(F)cc3)CC2)csc1C	.	/	/	/	/	/
Cc1ccccc1NCC(=O)N=Nc1c(O)[nH]c2ccc([N+](=O)[O-])cc12	.	.	.	.	.	.
CCc1ccccc1Nc1nn2c(=O)c3ccc(C(=O)NCCC4=CCCCC4)cc3nc2s1	.	/	/	/	/	/
COc1ccccc1/C=C/C=N/N1CCN(c2ccccn2)CC1	.	.	.	.	.	.
O=C(N/N=C1/CC2C=CCC12)c1ccc(Br)o1 (centres undefined)	.	74	75	.	.	.
Nn1c(-c2ccccn2)nnc1-c1ccccn1	.	32	57	.	.	.
CSC(=NC#N)N1CCN(c2ccc(Cl)cc2)CC1	.	27.8	47.3	.	.	.
CNC(=O)C1CC(=O)N(CCc2ccc(C)cc2)C1 (centres undefined)	.	.	.	.	.	.
CC1=C2C(=O)[C@@H]3[C@@H](CC=C4C[C@@H](O)CC[C@@]43C)[C@H]2CC[C@@]12O[C@H]1C[C@H](C)CN[C@H]1[C@@H]2C	/	/	/	/	/	.
CCCNC(=O)c1ccc(-c2nc3ccccc3s2)s1	.	48.2	.	?	.	.
COc1cc(NC(=O)CC(C)S(=O)(=O)c2ccc3c(c2)NC(=O)CO3)cc(OC)c1OC (centres undefined)	.	.	.	.	.	.
COc1ccc(C)cc1NC(=O)COC(=O)C1COc2ccccc2O1 (centres undefined)	.	/	/	/	.	/
Cc1cc(NC(=S)NC(=O)CC(C)C)ccc1Br	.	32	115	.	.	.
O=C(COc1ccc(Cl)cc1Cl)NC(=O)N1CCCCC1	.	45.5	67.2	.	.	.
COc1ccc(CC(=O)NCC(=O)N=Nc2c(O)[nH]c3ccccc23)cc1	.	.	.	.	.	.
O=C(NC(=S)Nc1ccc(N2CCOCC2)cc1)c1ccc2c(c1)OCCO2	.	42	61	.	.	.
COc1ccccc1N1CCN(C(=O)/C=C/c2cccs2)CC1	.	17.5	54.2	.	.	.
COc1ccccc1Nc1nc(N)nc(-c2oc3ccccc3c2C)n1	/	.	.	.	.	.
C/C(Cn1nnc([N+](=O)[O-])n1)=N\NC(=O)c1ccc(Cl)c(Cl)c1	.	.	.	.	.	.
SMILES	Tb PYK inh	Cycloheximide cs	Shiga inhibitor	LmPK inhibitor	SARS PLpro yeast	NS1 inh
C=CCc1cccc2cc(-c3nc4ccc(C)cc4[nH]3)c(=O)oc12	.	36	91	/	/	/
O=C(O)CC/C(=N\Nc1ccc(S(=O)(=O)N2CCCC2)cc1[N+](=O)[O-])c1cccs1	.	.	.	.	.	.
Cc1ccccc1Nc1nc(N)nc(CSc2ccc(F)cc2)n1	.	47.9	112.2	.	.	/
O=C(CCCc1ccccc1)Nc1ccccc1[N+](=O)[O-]	?	37	27	.	.	.
c1ccc(C2=NNC(=NCc3ccc4c(c3)OCO4)SC2)cc1	.	18	80	.	.	.
CC(C)(C)c1ccc(/C=C/C(=O)c2ccc(NC3=NCCCS3)cc2)cc1	.	31	78	.	.	.
Cc1ccc(SCC(=O)NC2CCCCCC2)cc1	.	29.8	66.7	.	.	.
CCOc1ccc(-c2c(C(=O)N/N=C/c3ccsc3)nnn2-c2nonc2N)cc1	.	.	.	.	.	.
CCOc1ccc(NC(=O)Nc2ccc(Br)cn2)cc1	.	.	.	.	.	.
Clc1cccc(OCc2nc(-c3ccncc3)no2)c1	.	33.8	.	.	.	.
C[C@@H](NC(=O)[C@@H]1Cc2ccccc2CN1)C(=O)NCc1ccco1	.	.	.	.	.	.
Cc1cc2nc(-c3ccc(Cl)cc3)c(CC3CCCCC3)n2c(C)c1Br	.	/	/	/	/	/
COc1cc(SC)ccc1C(=O)Nc1nc(C)cc(C)n1	.	.	.	.	.	.
Cc1cnc(CNC(=O)c2ccc3nc([C@@H]4O[C@H](CO)[C@H](O)[C@H](O)[C@H]4O)[nH]c3c2)cn1	.	/	/	/	/	/
CCCCNC(=S)Nc1ccc2nc3n(c(=O)c2c1)CCCCC3	.	21.5	.	.	.	.
O=C(N/N=C\c1ccc(Br)o1)C1COc2ccccc2O1 (centres undefined)	.	.	.	.	.	.
Cc1cccc(N=C2NC(=O)/C(=C/c3cccn3C)S2)c1	.	27	52	.	.	.
CSc1nnc(N2C(=O)C(O)=C(C(=O)c3ccco3)C2c2cccc(Cl)c2)s1 (centres undefined)	.	34.3	.	.	.	.
COc1ccc(Cc2nc3ccc(C(=O)N4CCCC4)cc3o2)cc1	.	70	106	.	.	.
O=C1CCC/C(=N/Nc2ccc(Cl)cc2)C1	.	29.3	66.7	.	.	/
CC(C)Oc1ccc(CNC(=O)c2ccc(Cn3c(=O)c4cccn4c4cccnc43)cc2)cc1	.	/	/	/	/	/
CC(C)CCOc1ccc(C(=O)Nc2sc3c(c2C#N)CCCCC3)cc1	.	/	/	/	/	/
Cc1nnc2sc(SCC(=O)Nc3ccc(Cl)cc3)nn2c1=O	.	.	.	.	.	.
COc1ccccc1N=Nc1ccc(N)c(C)c1	.	32.4	.	.	.	.
C=CCn1c(COc2ccccc2)nc2ccccc21	.	29	44	.	.	.
SMILES	Tb PYK inh	Cycloheximide cs	Shiga inhibitor	LmPK inhibitor	SARS PLpro yeast	NS1 inh
CNC(=O)c1c(NC(=O)/C=C/c2ccccc2)sc2c1CCC2	.	/	/	/	/	/
CCc1ccc(CCN2C(=O)c3ccccc3C2=O)nc1	.	24.7	.	.	.	.
CN(C)c1ncc2nc(-c3ccc(F)cc3)c(=O)n(CCC#N)c2n1	.	/	/	/	/	/
Cc1ccc(-n2nc(C)c(/C=N/NC(=O)c3cccnc3)c2Cl)cc1	.	.	.	.	.	.
COc1ccc(-n2cnc3cc([N+](=O)[O-])ccc32)cc1	.	.	.	.	.	.
COC(=O)[C@]1(Cc2ccccc2)N[C@H](CN(C)S(=O)(=O)c2ccc(C)cc2)[C@@H]2C(=O)N(Cc3ccccc3)C(=O)[C@@H]21	.	/	/	/	.	/
CCOC(=O)Cn1nc(C)c(NC(=O)c2ccc(Br)o2)c1C	.	.	.	.	.	.
COC(=O)C1=C(O)/C(=C\c2cc(C)n(-c3ccccc3F)c2C)N=C1C	.	34	82	.	.	/
O=C1C=C(c2ccc(F)cc2OCc2ccccc2)C[C@@H](c2ccc(F)cc2)C1	.	/	/	/	.	/
NC(=O)Cc1ccc(C(=O)c2ccc(Cl)cc2Cl)s1	.	23.0	48.1	.	.	/
O=c1c(-c2ccc(F)cc2)nc2cncnc2n1C1CC1	.	/	/	/	/	/
COc1ccc(O)c(C(=O)/C=C/c2cc3ccccc3o2)c1	.	.	.	.	.	.
O=C(CSc1cn(CC(=O)N2CCCCC2)c2ccccc12)Nc1ccccc1F	.	/	/	/	/	/
O=C(Cc1ccc(Br)cc1)Nc1ccc(Cl)cc1	.	25	.	.	.	/
